Measurements reported in the supplement of paper PMC11006884.
The full data set covers some 6,500 targets. This sample favours those with a hit. About 2% of all pairs of compound and target were hits. Values without a mark were called inactive.

Compound: COC(=O)C#Cc1ccccc1 [methyl 3-phenylpropiolate]
Assay: log2 ratio of iodoacetamide-alkyne labeling of the cysteine site, DMSO over compound (competition); higher = stronger covalent engagement of the cysteine by the compound, active = 1 or more
Conditions: 500 µM; treatment time 1 h; system: HEK293T cell lysate
Summary of the method: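 Electrophile (500 µM) or vehicle was added to HEK293T lysate (2 mg/mL) for 1 h at ambient temperature before iodoacetamide alkyne labelling (1 h) and click coupling to sCIP-TMT reagents. After pooling, overnight trypsin digestion at 37 °C, streptavidin enrichment and acid elution, peptides were measured by Orbitrap Eclipse LC-MS/MS with FAIMS and quantified in FragPipe. Each cysteine's log2 competition ratio compares mean control-channel with mean compound-channel reporter intensity, control over compound. Data came from duplicate channels across three replicates, excluding cysteines quantified in only one replicate.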

UniProt O43172, sequence (O43172 whole entry, looked up): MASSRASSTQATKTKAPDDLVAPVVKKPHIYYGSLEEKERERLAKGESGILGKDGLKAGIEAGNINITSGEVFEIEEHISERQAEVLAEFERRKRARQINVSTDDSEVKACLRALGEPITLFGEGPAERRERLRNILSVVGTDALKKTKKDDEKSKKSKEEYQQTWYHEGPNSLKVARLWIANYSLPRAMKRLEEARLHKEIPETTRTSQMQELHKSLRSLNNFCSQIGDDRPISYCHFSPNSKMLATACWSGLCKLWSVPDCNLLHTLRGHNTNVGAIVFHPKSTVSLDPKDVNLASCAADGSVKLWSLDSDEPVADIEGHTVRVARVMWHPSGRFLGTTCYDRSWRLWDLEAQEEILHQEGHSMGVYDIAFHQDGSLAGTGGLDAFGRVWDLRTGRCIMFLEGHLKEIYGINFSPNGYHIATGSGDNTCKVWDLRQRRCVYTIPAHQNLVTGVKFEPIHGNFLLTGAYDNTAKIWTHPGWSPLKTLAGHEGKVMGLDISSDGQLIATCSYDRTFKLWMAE
UniProt O75179, sequence (O75179 whole entry, looked up): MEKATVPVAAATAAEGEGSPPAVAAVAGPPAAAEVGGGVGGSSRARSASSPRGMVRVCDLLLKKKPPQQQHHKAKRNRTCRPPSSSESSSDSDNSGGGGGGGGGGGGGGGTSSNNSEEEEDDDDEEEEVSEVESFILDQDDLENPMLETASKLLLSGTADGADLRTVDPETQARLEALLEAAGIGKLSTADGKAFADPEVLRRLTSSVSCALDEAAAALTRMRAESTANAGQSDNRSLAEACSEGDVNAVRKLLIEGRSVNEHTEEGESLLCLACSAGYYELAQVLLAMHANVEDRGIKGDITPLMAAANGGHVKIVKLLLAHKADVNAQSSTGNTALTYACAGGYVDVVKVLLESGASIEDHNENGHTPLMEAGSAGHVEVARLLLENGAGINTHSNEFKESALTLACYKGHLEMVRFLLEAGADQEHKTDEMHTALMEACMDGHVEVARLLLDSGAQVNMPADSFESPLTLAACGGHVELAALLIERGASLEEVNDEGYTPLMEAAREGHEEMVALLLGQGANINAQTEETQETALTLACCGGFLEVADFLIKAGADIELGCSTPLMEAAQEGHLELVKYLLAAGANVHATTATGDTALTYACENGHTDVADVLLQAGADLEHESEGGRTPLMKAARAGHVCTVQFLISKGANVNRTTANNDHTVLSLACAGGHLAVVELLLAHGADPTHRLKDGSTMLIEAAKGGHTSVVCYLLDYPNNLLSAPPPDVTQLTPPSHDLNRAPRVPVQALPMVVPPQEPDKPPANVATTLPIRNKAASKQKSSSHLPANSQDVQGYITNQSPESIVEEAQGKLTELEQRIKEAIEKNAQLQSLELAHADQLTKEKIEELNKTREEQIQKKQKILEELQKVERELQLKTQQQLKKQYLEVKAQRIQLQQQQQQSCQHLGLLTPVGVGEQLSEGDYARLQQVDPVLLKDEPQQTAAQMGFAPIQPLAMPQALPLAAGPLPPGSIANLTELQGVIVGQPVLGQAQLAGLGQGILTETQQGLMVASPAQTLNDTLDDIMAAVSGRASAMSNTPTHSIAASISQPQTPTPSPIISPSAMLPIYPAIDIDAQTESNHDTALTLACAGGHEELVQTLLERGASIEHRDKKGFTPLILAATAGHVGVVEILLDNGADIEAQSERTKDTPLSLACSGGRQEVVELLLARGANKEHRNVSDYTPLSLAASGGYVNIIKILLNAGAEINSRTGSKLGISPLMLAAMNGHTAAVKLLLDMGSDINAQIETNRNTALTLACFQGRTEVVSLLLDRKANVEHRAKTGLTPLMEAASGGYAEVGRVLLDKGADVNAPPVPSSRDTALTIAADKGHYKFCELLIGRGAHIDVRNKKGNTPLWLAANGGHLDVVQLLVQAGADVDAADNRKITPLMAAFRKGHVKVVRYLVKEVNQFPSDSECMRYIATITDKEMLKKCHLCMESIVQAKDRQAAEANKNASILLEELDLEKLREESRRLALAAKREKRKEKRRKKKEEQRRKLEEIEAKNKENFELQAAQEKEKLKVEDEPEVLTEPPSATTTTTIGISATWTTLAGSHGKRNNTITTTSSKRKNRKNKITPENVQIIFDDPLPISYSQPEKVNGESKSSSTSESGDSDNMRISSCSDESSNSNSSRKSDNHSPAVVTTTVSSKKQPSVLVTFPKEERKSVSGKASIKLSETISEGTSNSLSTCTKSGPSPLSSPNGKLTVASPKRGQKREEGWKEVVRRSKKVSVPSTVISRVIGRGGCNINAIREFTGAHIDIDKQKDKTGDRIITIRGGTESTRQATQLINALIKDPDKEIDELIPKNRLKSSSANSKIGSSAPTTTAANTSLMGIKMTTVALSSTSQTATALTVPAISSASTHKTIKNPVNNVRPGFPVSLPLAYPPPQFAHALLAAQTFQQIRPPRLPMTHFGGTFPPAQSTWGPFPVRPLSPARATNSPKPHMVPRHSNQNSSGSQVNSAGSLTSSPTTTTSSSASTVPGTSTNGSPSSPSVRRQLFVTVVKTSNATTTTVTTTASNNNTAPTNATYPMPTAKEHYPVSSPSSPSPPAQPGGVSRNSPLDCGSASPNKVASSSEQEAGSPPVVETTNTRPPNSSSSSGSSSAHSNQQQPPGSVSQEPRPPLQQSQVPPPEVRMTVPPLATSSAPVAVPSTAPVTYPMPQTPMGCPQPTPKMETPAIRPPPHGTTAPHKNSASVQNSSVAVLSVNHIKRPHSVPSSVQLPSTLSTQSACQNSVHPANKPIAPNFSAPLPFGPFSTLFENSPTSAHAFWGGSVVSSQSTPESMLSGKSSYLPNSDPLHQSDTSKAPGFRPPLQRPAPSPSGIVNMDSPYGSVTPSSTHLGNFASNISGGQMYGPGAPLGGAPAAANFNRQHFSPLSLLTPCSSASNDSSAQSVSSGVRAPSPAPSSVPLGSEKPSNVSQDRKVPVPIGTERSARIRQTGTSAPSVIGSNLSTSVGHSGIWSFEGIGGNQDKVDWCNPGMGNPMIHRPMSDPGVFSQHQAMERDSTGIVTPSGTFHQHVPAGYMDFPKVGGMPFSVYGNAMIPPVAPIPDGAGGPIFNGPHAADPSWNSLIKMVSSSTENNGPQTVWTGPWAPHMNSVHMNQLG
UniProt O75533, sequence (O75533 whole entry, looked up): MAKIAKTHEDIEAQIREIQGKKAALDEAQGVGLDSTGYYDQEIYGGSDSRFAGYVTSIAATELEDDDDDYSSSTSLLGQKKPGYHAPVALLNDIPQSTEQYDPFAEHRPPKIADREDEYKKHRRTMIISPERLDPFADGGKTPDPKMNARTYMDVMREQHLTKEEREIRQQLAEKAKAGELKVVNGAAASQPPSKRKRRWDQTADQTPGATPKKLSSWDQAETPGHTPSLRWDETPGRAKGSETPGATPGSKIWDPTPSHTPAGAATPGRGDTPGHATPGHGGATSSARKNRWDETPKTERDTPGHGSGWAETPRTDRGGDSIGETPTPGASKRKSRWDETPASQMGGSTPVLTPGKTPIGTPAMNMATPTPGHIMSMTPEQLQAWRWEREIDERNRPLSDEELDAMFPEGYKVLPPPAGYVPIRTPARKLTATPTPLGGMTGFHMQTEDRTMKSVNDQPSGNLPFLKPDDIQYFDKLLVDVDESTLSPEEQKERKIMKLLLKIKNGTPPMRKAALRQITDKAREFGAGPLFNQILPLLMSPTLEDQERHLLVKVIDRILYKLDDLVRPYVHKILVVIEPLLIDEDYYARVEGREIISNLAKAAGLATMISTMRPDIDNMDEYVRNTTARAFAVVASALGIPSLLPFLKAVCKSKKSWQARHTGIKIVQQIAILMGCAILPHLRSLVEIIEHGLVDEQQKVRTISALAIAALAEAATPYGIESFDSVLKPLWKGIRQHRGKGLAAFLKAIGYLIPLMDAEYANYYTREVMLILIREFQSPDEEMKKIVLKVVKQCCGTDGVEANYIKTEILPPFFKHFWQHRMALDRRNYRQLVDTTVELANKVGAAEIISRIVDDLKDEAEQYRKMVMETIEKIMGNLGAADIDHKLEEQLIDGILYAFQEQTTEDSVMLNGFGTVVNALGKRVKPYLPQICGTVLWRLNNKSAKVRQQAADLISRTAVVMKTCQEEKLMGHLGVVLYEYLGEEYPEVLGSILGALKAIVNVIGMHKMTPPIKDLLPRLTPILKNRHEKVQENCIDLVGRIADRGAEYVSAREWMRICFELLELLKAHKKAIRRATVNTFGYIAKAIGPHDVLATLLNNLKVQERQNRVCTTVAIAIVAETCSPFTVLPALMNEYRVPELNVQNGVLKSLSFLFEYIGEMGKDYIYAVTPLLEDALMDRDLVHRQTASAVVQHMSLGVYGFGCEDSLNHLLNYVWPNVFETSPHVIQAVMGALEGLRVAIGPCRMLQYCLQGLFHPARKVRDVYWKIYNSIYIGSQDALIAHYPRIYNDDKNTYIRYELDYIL
UniProt O75439, sequence (O75439 whole entry, looked up): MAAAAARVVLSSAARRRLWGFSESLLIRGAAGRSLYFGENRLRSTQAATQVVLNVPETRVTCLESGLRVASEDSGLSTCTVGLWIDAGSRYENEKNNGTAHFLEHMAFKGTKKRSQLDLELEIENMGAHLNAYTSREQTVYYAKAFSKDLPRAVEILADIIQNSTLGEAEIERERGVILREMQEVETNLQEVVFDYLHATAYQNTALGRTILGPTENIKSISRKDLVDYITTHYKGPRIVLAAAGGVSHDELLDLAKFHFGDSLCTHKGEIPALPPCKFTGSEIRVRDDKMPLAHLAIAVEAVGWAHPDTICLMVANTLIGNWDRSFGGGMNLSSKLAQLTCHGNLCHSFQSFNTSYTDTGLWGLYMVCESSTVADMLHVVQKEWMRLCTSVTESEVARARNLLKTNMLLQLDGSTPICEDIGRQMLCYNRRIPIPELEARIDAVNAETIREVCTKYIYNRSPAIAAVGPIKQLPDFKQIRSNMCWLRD
UniProt O43583, sequence (O43583 whole entry, looked up): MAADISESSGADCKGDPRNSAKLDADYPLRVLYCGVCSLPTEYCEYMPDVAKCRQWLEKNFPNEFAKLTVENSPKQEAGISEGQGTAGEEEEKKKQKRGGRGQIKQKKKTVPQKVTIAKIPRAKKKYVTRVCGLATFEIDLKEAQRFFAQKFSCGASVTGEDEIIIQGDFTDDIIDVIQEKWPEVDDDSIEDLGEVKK

Target | log2 ratio of iodoacetamide-alkyne labeling
FLNB C455 (UniProt O75369) | 1.24 (active)
TRAFD1 C476 (UniProt O14545) | 1.55 (active)
DNM1L C446 (UniProt O00429) | 0.102
PHGDH C369 (UniProt O43175) | 1.78 (active)
SASH1 C406 (UniProt O94885) | 1.19 (active)
UniProt O94822_C498 | 0.086
DNM1L C361 (UniProt O00429) | 0.736
UniProt O43303_C535 | 0.837
EIF5B C720 (UniProt O60841) | 0.266
UniProt O75947_C101 | 0.98
PFAS C270 (UniProt O15067) | 0.115
UniProt O15042_C291 | 1 (active)
EIF3D C196 (UniProt O15371) | 0.719
DENR C13 (UniProt O43583) | 0.235
AKAP8 C275 (UniProt O43823) | 1.06 (active)
UniProt O00567_C211 | 1.14 (active)
DVL2 C412 (UniProt O14641) | 0.134
NMT2 C104 (UniProt O60551) | 0.453
UniProt O94822_C186 | -0.317

Target | log2 ratio of iodoacetamide-alkyne labeling
GTPBP1 C669 (UniProt O00178) | 1.13 (active)
USO1 C303 (UniProt O60763) | 0.712
UniProt O43598_C26 | 0.038
OFD1 C581 (UniProt O75665) | 0.478
ANKRD17 C210 (UniProt O75179) | 0.398
HGS C166 (UniProt O14964) | 0.319
TMEM189 C21 (UniProt A5PLL7) | 1.52 (active)
UniProt O95071_C2267 | 0.736
RPP40 C49 (UniProt O75818) | 0.0974
UniProt O43929_C16 | 0.153
WASL C431 (UniProt O00401) | 1.06 (active)
HTATSF1 C471 (UniProt O43719) | 1.14 (active)
POLRMT C925 (UniProt O00411) | -0.0567
PMPCB C419 (UniProt O75439) | 0.112
UniProt O75153_C1196 | 0.492
SF3B1 C1059 (UniProt O75533) | 0.247
TBC1D4 C6 (UniProt O60343) | 0.373
ARHGEF11 C1166 (UniProt O15085) | 0.618
PRPF4 C237 (UniProt O43172) | 1.42 (active)
